The term inhibition denotes the drop in the measured response relative to a control, in per cent.

“And” between values parts separate entries of the source, which are not always exact repeats. Equal entries are not always repeated. Screen size: about 370,000 compounds; about 3,100 (0.84%) were called active. Cut-off read from the data, not from the text of the source: active = inhibition above about 9.5%; inactive = the rest. The full list was thinned out, with actives kept by preference.

1-phosphatidylinositol 4,5-bisphosphate phosphodiesterase gamma-1 (Homo sapiens), sequence (P19174 whole entry, looked up): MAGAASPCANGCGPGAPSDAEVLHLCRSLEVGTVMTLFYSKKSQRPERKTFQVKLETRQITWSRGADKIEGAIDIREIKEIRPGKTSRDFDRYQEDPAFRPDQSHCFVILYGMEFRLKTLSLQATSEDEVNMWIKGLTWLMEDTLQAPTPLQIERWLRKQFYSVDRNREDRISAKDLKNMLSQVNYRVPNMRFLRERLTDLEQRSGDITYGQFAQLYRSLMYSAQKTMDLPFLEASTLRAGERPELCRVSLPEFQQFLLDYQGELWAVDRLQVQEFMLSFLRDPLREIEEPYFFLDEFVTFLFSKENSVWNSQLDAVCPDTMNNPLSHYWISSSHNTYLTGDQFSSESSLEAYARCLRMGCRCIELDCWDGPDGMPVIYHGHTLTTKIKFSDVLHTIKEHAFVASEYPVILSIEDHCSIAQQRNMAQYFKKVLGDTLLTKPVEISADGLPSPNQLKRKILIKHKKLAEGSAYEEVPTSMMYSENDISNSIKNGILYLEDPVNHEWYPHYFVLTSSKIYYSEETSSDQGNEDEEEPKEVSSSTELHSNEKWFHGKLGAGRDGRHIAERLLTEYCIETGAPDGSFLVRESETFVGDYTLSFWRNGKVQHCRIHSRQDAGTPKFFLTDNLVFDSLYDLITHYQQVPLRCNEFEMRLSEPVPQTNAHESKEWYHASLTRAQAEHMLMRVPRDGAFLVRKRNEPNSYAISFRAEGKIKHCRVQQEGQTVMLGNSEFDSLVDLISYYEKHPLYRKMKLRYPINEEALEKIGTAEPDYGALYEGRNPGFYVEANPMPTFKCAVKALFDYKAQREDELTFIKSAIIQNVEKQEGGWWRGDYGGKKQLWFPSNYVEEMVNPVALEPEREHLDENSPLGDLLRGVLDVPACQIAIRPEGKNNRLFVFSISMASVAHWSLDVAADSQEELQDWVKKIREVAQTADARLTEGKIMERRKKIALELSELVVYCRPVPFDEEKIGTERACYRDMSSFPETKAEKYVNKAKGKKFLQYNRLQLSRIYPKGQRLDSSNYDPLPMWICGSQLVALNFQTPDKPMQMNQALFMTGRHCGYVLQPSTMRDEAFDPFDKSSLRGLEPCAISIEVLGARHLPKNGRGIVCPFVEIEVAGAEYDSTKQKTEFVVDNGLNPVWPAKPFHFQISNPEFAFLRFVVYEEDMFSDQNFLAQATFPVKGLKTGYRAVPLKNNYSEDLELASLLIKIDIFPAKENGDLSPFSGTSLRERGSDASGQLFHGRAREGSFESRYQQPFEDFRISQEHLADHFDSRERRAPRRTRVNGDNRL

The test concerns the target 1-phosphatidylinositol 4,5-bisphosphate phosphodiesterase gamma-1 (Homo sapiens) (UniProt P19174). Briefly: PLC-gamma1 enzyme inhibitors, primary screen, biochemical, fluorescence, purified enzyme (AID 720700). The conditions noted are these: purified PLC-gamma1, fluorogenic substrate, at 12.2 µM, active compounds read high.
Regarding `CC(=O)N1CN2CN(C(C)=O)CC(C(=O)c3ccc(Br)cc3)(C2)C1`, the inhibition was 11.9% (active).

As for `COC(=O)C1=C(c2ccc(-c3ccccc3)c(F)c2)C[C@@H]2CC[C@H]1N2C(=O)NCc1ccc(F)cc1`, the inhibition was 11.8% (active).

Take `COC(=O)C1=C(c2ccc(F)cc2OCc2ccccc2)C[C@@H]2CC[C@H]1N2C(=O)NCc1ccc(Cl)cc1`: the inhibition was 4.35% (inactive).

With `CCN(CC)P(=O)(Oc1cccc(C)c1)N(CC)CC`, the inhibition is 7.26% (inactive).

`CCOC(=O)C(O)(c1ccc(N)c(OC)c1)C(F)(F)F` (stereo not given): the inhibition was 0.45% (inactive).

Consider `Cc1cc(-c2ccc(N)c(C)c2)ccc1N`, for which the inhibition is 2.25% (inactive).

As for `CN(C)CCN(CC1CCCN(Cc2ccccc2F)C1)C(=O)Cc1ccc(F)c(F)c1` (stereo not given), the inhibition is 1.2% (inactive).

For `O=C(NC1CCCCC1)N1Cc2cc(N3CCCCC3)ccc2-n2nncc2C1`, the inhibition was -5.89% (inactive).

`Oc1ccc2c3c1OC1[C@H](O)CC[C@@]4(O)[C@@H](C2)N(CC2CC2)CC[C@]314` (stereo not given in full): the inhibition is -3.08% (inactive) and -2.01% (inactive).

`COC(=O)C1=C(c2cccc(OCc3ccccc3)c2)C[C@@H]2CC[C@H]1N2C(=O)NCc1ccc(Br)cc1`: the inhibition is 0.93% (inactive).
